# Source: PubChem
# An excerpt weighted towards active compounds, which were near 2.6% of everything screened.
# PME-1 Maybr inh – inhibitors of human PME-1 in Maybridge library | recombinant PME-1, FP-Rh probe fluorescence polarization | Q9Y570 | 16,000 compounds, 0.5% hits | inhibition, % at 9 µM; in the data active = inhibition above about 30%
# S1P1 ag – S1P1 (human) receptor agonism; S1P1 agonist cell-based reporter assay; activation, % at 4.5 µM; P21453; 16,000 compounds, 1.5% hits; in the data active = activation above about 80%
# OPRK1 antag MB – blocks the human kappa opioid receptor, Maybridge compounds; inhibition, % at 9 µM; OPRK1 cells, antagonist mode, fluorescence readout; 16,000 compounds, 0.4% hits; P41145; in the data active = inhibition above about 50%
# NOTCH agonist – agonists of NOTCH signaling; NOTCH signaling luciferase reporter cells, luminescence; activation, % at 2.5 µM; 15,000 compounds, 0.4% hits; AID 434982; in the data active = activation above about 2.2%
# TLR4-MyD88 inh – TLR4-MyD88 interaction inhibition; O00206; Cell-based TLR4-MyD88 binding inhibition assay; inhibition, % at 10 µM; 16,000 compounds, 0.06% hits; in the data active = inhibition above about 45%
# Target sequence (O00206 whole entry, looked up): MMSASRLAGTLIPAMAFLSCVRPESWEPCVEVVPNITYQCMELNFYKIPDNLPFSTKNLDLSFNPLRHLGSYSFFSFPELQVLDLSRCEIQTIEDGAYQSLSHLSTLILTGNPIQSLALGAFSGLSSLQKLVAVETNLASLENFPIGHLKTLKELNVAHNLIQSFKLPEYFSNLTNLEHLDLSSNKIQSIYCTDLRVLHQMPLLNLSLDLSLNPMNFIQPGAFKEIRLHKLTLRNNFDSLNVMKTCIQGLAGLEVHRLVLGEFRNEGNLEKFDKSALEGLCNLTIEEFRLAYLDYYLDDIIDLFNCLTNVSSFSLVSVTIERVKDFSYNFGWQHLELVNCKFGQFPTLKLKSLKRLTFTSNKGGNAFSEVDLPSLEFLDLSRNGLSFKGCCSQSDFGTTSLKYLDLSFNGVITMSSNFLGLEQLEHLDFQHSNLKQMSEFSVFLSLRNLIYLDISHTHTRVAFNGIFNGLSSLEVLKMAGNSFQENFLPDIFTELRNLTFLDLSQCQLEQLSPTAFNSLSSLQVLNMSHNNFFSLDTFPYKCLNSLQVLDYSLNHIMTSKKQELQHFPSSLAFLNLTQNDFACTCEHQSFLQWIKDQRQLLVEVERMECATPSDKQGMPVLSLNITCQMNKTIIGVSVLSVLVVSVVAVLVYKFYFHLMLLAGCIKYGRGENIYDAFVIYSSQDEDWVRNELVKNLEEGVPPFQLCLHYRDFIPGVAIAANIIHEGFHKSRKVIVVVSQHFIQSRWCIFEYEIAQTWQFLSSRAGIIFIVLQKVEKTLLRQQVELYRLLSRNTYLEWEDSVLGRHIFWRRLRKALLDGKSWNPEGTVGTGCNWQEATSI
# Numbers without * were called inactive; x = not tested or not shown.
SMILES,PME-1 Maybr inh,S1P1 ag,OPRK1 antag MB,NOTCH agonist,TLR4-MyD88 inh
Cc1cc(C)c(C#N)c(Sc2ncc(C#N)c(N)n2)n1,1.4,1.1,5.0,0.3,-11.3
COc1ccc(Oc2cccc(Cl)c2CNS(=O)(=O)c2ccc(OC)cc2)cc1,3.0,24.0,-28.9,-0.9,-5.6
FC(F)(F)c1cnc(NCc2cccnc2)c(Cl)c1,0.5,10.8,-12.7,0.4,-7.8
N#C/C(=N\Nc1ccccc1Cl)S(=O)(=O)c1ccc(Cl)cc1,16.0,111.5*,20.9,0.5,-29.3
COC(=O)C1=C(C)Nc2[nH]ncc2C1c1ccccc1 (stereo not given),42.9*,9.7,3.7,-0.6,8.7
C#CCOC(=O)Nc1cnc(Sc2ccccc2)c(C(F)(F)F)c1,-3.7,11.5,-11.0,-0.1,12.1
Clc1ccc(CSC2=NCCN2)cc1,3.1,17.3,21.0,-0.2,-5.7
CC1C/C(=N\Nc2cc(Cl)cc(Cl)c2)c2cc(Cl)ccc2S1(=O)=O (stereo not given),13.3,-0.7,6.1,-0.2,8.0
C#CCOC(=O)Nc1cnc(Oc2c(Cl)cccc2Cl)c(C(F)(F)F)c1,-21.4,98.6*,12.1,-0.4,1.2
Cn1c(-c2ccccn2)n[nH]c1=S,1.0,87.6*,-15.1,-0.4,3.2
CCOC(=O)CSCC(=O)c1ccc(OCc2ccc([N+](=O)[O-])cc2)cc1,1.1,10.2,11.4,0.1,3.7
O=c1c2ccccc2nc(-c2ccco2)n1Cc1ccccc1,-3.0,91.5*,-9.1,-0.7,16.5
N/C(=N\O)c1ccc(Oc2ccc(Cl)c(Cl)c2)c([N+](=O)[O-])c1,29.5,2.6,-4.1,0.5,-10.3
Cc1cc(N2C(=O)CCC2=O)n(C)n1,-3.5,-9.7,4.6,-0.8,4.3
CN(C)c1ccc2nsnc2c1[N+](=O)[O-],2.8,-0.3,2.3,0.4,5.0
Cc1cc(C(=O)O/N=C(\N)c2ccc(C(C)(C)C)cc2)no1,5.8,89.8*,23.6,-0.1,7.1
Cc1cc(/C=N\NC(N)=S)c2c(C)ccc(C(C)C)cc1-2,5.9,-12.2,1.5,0.1,6.6
Cc1nnsc1C(=O)NCc1cc(F)cc2c1OCOC2,8.0,4.3,11.8,-0.6,4.6
FC(F)(F)c1cccc(Nc2nnc(-c3cccnc3)s2)c1,1.4,-0.3,-16.5,-0.2,-4.4
COc1ccc(/C=C(\C#N)S(=O)(=O)c2ccccc2Cl)s1,4.0,24.7,-8.4,-0.3,-4.6
CS(=O)(=O)Cc1noc(-c2cc(C(F)(F)F)cc(C(F)(F)F)c2)n1,2.5,-13.2,0.7,-0.4,-6.7
N#CCS(=O)(=O)Cc1cccs1,-3.0,-7.9,12.7,-0.8,x
O=C(Nc1ccccc1N1CCOCC1)c1ccsc1,2.2,0.1,5.5,-0.5,-10.9
O=c1c(Nc2ccc(OC(F)(F)F)cc2)c(Nc2ccc(OC(F)(F)F)cc2)c1=O,30.2*,-0.9,5.1,-0.3,-11.8
O=S(=O)(OC[C@H]1CC2C=CC1CC2)c1ccccc1 (stereo not given in full),-1.5,-3.7,1.9,-0.3,-0.3
SMILES,PME-1 Maybr inh,S1P1 ag,OPRK1 antag MB,NOTCH agonist,TLR4-MyD88 inh
NC(=O)N/N=C/c1ccc(-c2cc(C(F)(F)F)cc(C(F)(F)F)c2)s1,-1.3,97.5*,3.7,-0.4,7.2
CC(=O)c1cc([N+](=O)[O-])c(SCc2ccc(Cl)cc2)s1,31.9*,60.6,0.4,-0.5,-13.8
Cc1nc(-c2ccccc2)sc1C(=O)NNC(=O)c1cccc2ccccc12,-0.5,-2.7,1.7,0.4,-3.7
CCOC(=O)c1sc(-c2ccccc2)nc1C,-2.2,97.1*,-11.3,-0.5,16.0
N#C/C(=N\Nc1ccc(OC(F)(F)F)cc1)C(=O)c1ccsc1,4.0,106.8*,-1.1,1.1,-2.2
CCN(c1ccccc1)S(=O)(=O)c1cc([N+](=O)[O-])ccc1N,8.0,99.8*,12.5,-0.6,0.7
CC(=O)c1sc2nc(-c3cccs3)cc(C(F)(F)F)c2c1N,5.2,12.4,88.6*,-0.2,22.0
O=C(Cc1ccccc1)NC1CCN(C(=O)Cc2ccccc2)CC1,1.8,-12.9,3.0,0.0,-4.6
CCCCNc1ccc2c3c(cccc13)C(=O)N(CCCC)C2=O,13.7,74.0,89.0*,-0.4,55.2*
CC(=NCCc1ccccc1)C1CCOC1=O (stereo not given),-1.6,114.0*,-11.0,-0.9,8.1
Cc1c(NN=C2C(=O)OC(C)(C)OC2=O)c(=O)n(-c2ccccc2)n1C,-0.6,4.4,9.2,-0.6,-3.0
Cc1nc(C)c(-c2nnc(-c3ccc(C(F)(F)F)cc3)o2)s1,-1.2,88.3*,-0.7,0.2,2.7
CC(ONC(=O)c1cc(C(F)(F)F)cc(C(F)(F)F)c1)C(=O)Nc1ccc(Cl)cc1 (stereo not given),0.3,110.3*,11.5,0.1,-3.0
Oc1[nH]c2ccccc2c1N=Nc1nc(-c2ccc(Br)cc2)cs1,13.8,82.5*,14.9,-0.3,-0.6
COc1ccccc1N1CCN(C(=O)C(C)N2CCCc3cc(C)ccc32)CC1 (stereo not given),71.3*,-18.1,38.5,-0.7,-20.8
COc1cc(Sc2ccc(Cl)cc2)ccc1[N+](=O)[O-],-0.3,6.8,-4.8,0.2,2.6
Cn1nc(C(C)(C)C)cc1C(=O)O/N=C(\N)c1ccccc1,0.2,72.0,8.9,-0.1,-13.2
C/C(=N\N=C(/N)SCc1cc(F)cc2c1OCOC2)c1ccc(C)nc1,-0.3,90.0*,-5.0,-0.9,-4.1
COc1ccc(C(=O)NC(=Nc2c(C)cccc2C)SC)cc1,-6.9,101.1*,2.0,-0.6,3.1
CCCOc1ccccc1/C=N/NC(=S)Nc1cccc(F)c1,-4.6,-27.0,9.7,-0.2,9.3
Fc1ccc(-c2[nH]ncc2CN2CCN(Cc3ccc4c(c3)OCO4)CC2)cc1,2.5,2.3,-11.5,-0.7,12.3
CSc1nccc(-c2ccc(S(=O)(=O)Nc3cc(C(F)(F)F)cc(C(F)(F)F)c3)s2)n1,-2.7,87.5*,14.8,0.3,-6.8
O=C(O)c1ccccc1C(=O)c1ccc(Sc2ccccc2)c([N+](=O)[O-])c1,-2.4,23.8,-1.3,-0.1,9.0
Cc1c(C(=O)Cn2ccnc2)sc2ccc(Cl)cc12,-5.0,104.3*,-13.9,-0.1,2.2
Cc1noc(C)c1C(=O)O/N=C(\N)c1cc(C(F)(F)F)cc(C(F)(F)F)c1,0.9,4.0,7.4,0.0,-1.1
SMILES,PME-1 Maybr inh,S1P1 ag,OPRK1 antag MB,NOTCH agonist,TLR4-MyD88 inh
CC(=O)c1ccc(Sc2cccc(C(F)(F)F)c2)c([N+](=O)[O-])c1,31.7*,10.6,-1.1,-0.5,-1.2
CC(=O)Oc1ccc(OC(C)=O)c2c1C(=O)c1ccccc1C2=O,84.9*,17.2,28.1,0.2,-0.1
Nc1ccccc1Nc1c([N+](=O)[O-])cc(C(F)(F)F)cc1[N+](=O)[O-],14.9,3.4,16.1,-0.4,-0.1
O=C(NNc1c([N+](=O)[O-])cc(C(F)(F)F)cc1[N+](=O)[O-])c1ccccc1-n1cccc1,-7.9,108.9*,-39.2,-0.7,-2.6
CCC(=O)Nc1cccc2c(NC(=O)CC)cccc12,-3.0,82.3*,6.6,-0.7,12.3
CNc1nnc(SCc2csc3ccccc23)s1,-2.8,118.1*,2.3,x,13.4
COc1ccc(/C(N)=N/OC(=O)c2ccccc2)cc1OC1CCCC1,-4.0,101.9*,14.9,-0.2,2.9
Cc1cc(C(=O)NNC(=O)CSCc2cccc3ccccc23)no1,4.1,-10.0,11.1,2.8*,-9.0
